ClpP mod: qHTS Assay for Activators of ClpP | ATP-dependent Clp protease proteolytic subunit (Bacillus subtilis (strain 168)), P80244 | purified B. subtilis ClpP, FRET peptide cleavage, 20 min | Potency, µM (doses to about 57.5 µM), without a hit: top-dose activity change, negative = active | hit rate 1.9% among 340,000 | AID 651965, 2013; active means well fitted falling curve with a large enough effect; inconclusive means small, poorly fitted or top-dose-only effect; inactive means no such curve, though single readings can be large or run the other way; further: potency means the concentration at half of the fitted maximal effect; the source files actives as falling curves though it sought activators and does not explain the sign; nearly all actives have a fitted effect of over 65% in size
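FRET quenching reversal measured ClpP activation: 10 microg/mL B. subtilis ClpP at pH 8 with the FRET-FV decapeptide, read at 430 nm after 320 nm excitation. The 20-min minus 0-min signal was scaled between DMSO/no-enzyme wells and ADEP (5.8 microM final).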
D3 antag: antagonists of human D3 dopamine receptor; D3R cells, DiscoveRx beta-arrestin luminescence, antagonist mode; stronger effect = lower value; max response, negative = inhibition, %; hit rate 2.5% among 360,000; AID 652054; in the data active means max response below about -50%; inconclusive means no clear call, values can overlap the other calls; further: on the % scale 0 is the no-effect control and ±100 the full control effect
Target sequence (P35462 whole entry, looked up): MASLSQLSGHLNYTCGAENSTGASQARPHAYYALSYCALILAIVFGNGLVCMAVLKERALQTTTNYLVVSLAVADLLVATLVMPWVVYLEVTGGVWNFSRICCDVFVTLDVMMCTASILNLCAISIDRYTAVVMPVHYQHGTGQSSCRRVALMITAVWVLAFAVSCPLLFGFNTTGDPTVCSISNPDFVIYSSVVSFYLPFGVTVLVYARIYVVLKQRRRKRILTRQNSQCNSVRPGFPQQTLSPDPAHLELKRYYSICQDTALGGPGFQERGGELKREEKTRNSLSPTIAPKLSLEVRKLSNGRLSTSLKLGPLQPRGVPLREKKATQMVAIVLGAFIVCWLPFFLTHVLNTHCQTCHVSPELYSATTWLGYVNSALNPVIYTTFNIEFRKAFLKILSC
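Cells expressing the human receptor were seeded at 1500 cells/well, incubated overnight at 37 degrees C in 5% CO2, then exposed to library compounds with dopamine controls for 90 minutes at 37 degrees C before luminescent detection.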
IL-1B inflam inh: blocks inflammasome-driven IL-1 beta release; hit rate 4.7% among 360,000; THP-1 LPS/ATP IL-1B secretion, AlphaLISA, 16 h; stronger effect = lower value; activity change, % at 57.5 µM; in the data active means activity change below about -50%; inconclusive means mostly about -30% to -49%; further: on the % scale 0 is the no-effect control and ±100 the full control effect
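THP-1 cells pretreated 1 hr with compounds (up to 57.5 uM final), then stimulated with LPS (250 ng/mL final) plus ATP (1.25 mM final); secreted IL-1B measured by AlphaLISA after 16 hr, decreased signal indicating inhibition.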
TDP1 cell noCPT: qHTS for Inhibitors of human tyrosyl-DNA phosphodiesterase 1 (TDP1): qHTS in cells in absence of CPT; DT40 Tdp1-/- hTDP1 cells, no CPT, ATP luminescence, 48 h; Potency, µM (highest dose often 46.2 µM), without a hit: top-dose activity change, negative = growth inhibition, actives largely listed as inhibitors; hit rate 15% among 420,000; further: potency means the concentration at half of the fitted maximal effect; on the % scale 0 is the no-effect control and ±100 the full control effect; nearly all actives have a fitted effect of over 55% in size
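Stably hTDP1-transfected Tdp1-null chicken DT40 cells were treated with library compounds minus camptothecin and grown for at least 48 hr at 37 °C, after which cellular ATP was quantified by luminescence.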
D3 ag: D3 dopamine receptor (human) agonism. D3R DiscoveRx beta-arrestin cells, luminescence, 90 min. hit rate 0.58% among 410,000. P35462. max activation, %; in the data active means max activation above about 30%; further: 0% is about no effect
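Agonist mode: compounds and dopamine controls were applied to plated cells for 90 min at 37 degrees C after an overnight attachment at 1500 cells/well. Luminescent read-out followed 30 - 60 minutes at room temperature with DiscoveRx detection reagent.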
TDP1 cell CPT: growth inhibition of DT40 Tdp1-/-;hTDP1 cells with camptothecin (screen for TDP1 inhibitors); Potency, µM (highest dose often 46.2 µM), without a hit: at the top dose activity change, negative = growth inhibition, actives largely listed as inhibitors; hit rate 12% among 420,000; chicken DT40 Tdp1-/-;hTDP1 cells + 20 nM CPT, ATP luminescence, 48 h; further: potency means the concentration at half of the fitted maximal effect; on the % scale 0 is the no-effect control and ±100 the full control effect; nearly all actives have a fitted effect of over 55% in size
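Cell growth measured by CellTiter-Glo luminescence after a minimum 48 h, 37 C compound exposure with 20 nM CPT in Tdp1-knockout DT40 cells stably expressing hTDP1, seeded 400/well; qHTS titration format.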
An asterisk follows results filed as active; [ ] = dose if it differs, or a comment. This is a sample that favours compounds with a hit; in the whole collection about 21% have one here. Unless noted, the call rests on the fitted dose curve; in most records, active means well fitted inhibition curve with a large enough effect; inconclusive means small, poorly fitted or top-dose-only effect; inactive means flat fitted curve, though single readings scatter.

CC1CCCCN1C(=O)Cn1cnc2cc([N+](=O)[O-])ccc2c1=O (configuration not stated) was read as D3 antag 2, IL-1B inflam inh 66, TDP1 cell noCPT 18µM*, D3 ag 2 and TDP1 cell CPT 15µM*.
For CCCCNC(=O)CO/N=C(\C)c1cc2ccccc2o1 the results were ClpP mod 2%, D3 antag 7, IL-1B inflam inh -24, TDP1 cell noCPT inconclusive, D3 ag 5 and TDP1 cell CPT inconclusive.
For CCOC(=O)c1c(S(=O)(=O)NCC2CCN(CCc3cccs3)CC2)c(C)n(C)c1C the results were ClpP mod 1%, D3 antag -83*, IL-1B inflam inh -8, TDP1 cell noCPT 3%, D3 ag -23 and TDP1 cell CPT -18%.
Screening COc1ccc(NC(=O)C(=O)NCC2(c3ccccc3)CCCC2)c(OC)c1 returned ClpP mod -2%, TDP1 cell noCPT inconclusive, D3 ag 2 and TDP1 cell CPT inconclusive.
For COc1ccc(C(=O)C2CCCN(Cc3ccc4c(c3)OCCO4)C2)cc1F (configuration not stated) the results were D3 antag -26, IL-1B inflam inh -5, TDP1 cell noCPT -21%, D3 ag -29 and TDP1 cell CPT inconclusive.
For CC(=O)c1ccc(S(=O)(=O)N(C)CC(=O)NCC2CCCCC2)cc1 the results were D3 antag 3, IL-1B inflam inh 15, TDP1 cell noCPT -17%, D3 ag -3 and TDP1 cell CPT 6%.
CCCCCCCCN1C(=O)[C@H](CC(=O)NCCC(C)C)C[C@@]2(C(=O)OCC)CCC=C12 was read as ClpP mod 1%, D3 antag 1, IL-1B inflam inh 9, TDP1 cell noCPT 21µM*, D3 ag -1 and TDP1 cell CPT 21µM*.
For CSc1cccc(Nc2cc(C(=O)NCCc3ccc(Cl)cc3)c3ccccc3n2)c1 the results were ClpP mod -20%, TDP1 cell noCPT 7.3µM*, D3 ag -8 and TDP1 cell CPT 4.6µM*.
For Cc1ccc(Cl)cc1NC1=C/C(=N\S(=O)(=O)c2cccs2)c2ccccc2C1=O the results were ClpP mod 1%, D3 antag -108*, IL-1B inflam inh -99*, TDP1 cell noCPT 2.9µM*, D3 ag -36 and TDP1 cell CPT 5.2µM*.
CCOC(=O)c1cc(S(=O)(=O)N2CCN(c3ccc(F)cc3)CC2)[nH]n1 was read as ClpP mod -1%, TDP1 cell noCPT 18µM*, D3 ag 15 and TDP1 cell CPT 16µM*.
For O=C1N(c2ccccc2)C(c2ccc(Cl)cc2)N2CCCN12 (configuration not stated) the results were ClpP mod 2%, D3 antag 5, IL-1B inflam inh inactive, TDP1 cell noCPT -22%, D3 ag -5 and TDP1 cell CPT 2%.
`CC(O)(COc1ccccc1)c1ccc2c(c1)CN(Cc1cccc3cccnc13)CCO2` (configuration not stated) gave TDP1 cell noCPT inconclusive and TDP1 cell CPT 14%[9.04 µM].
For CCN(CC(=O)Nc1ccccc1OC)CC(=O)Nc1sccc1C#N the results were ClpP mod -1%, D3 antag -12, IL-1B inflam inh 10, TDP1 cell noCPT inconclusive, D3 ag -2 and TDP1 cell CPT inconclusive.
For Cc1ccc(CSc2oc(-c3ccco3)nc2S(=O)(=O)c2ccc(Cl)cc2)cc1 the results were ClpP mod -11%, TDP1 cell noCPT inconclusive, D3 ag -2 and TDP1 cell CPT inconclusive.
For Cc1nn(-c2ccccc2)c2nc(-c3ccncc3)cc(C(=O)NCc3ccco3)c12 the results were ClpP mod -12%, D3 antag -8, IL-1B inflam inh -2, TDP1 cell noCPT 18µM*, D3 ag 0 and TDP1 cell CPT inconclusive.
For Cc1ccccc1C(=O)c1c[nH]c(C(=O)NCc2ccco2)c1 the results were ClpP mod 4%, D3 antag 0, IL-1B inflam inh -52*, TDP1 cell noCPT inconclusive, D3 ag 6 and TDP1 cell CPT inconclusive.
